Results published in PubChem BioAssay (NCI).
This is part of a sample that, as a whole, favours compounds with a hit. Of some 83,000 tested, about 20% had one in any assay.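 Testing used 96-well plates and a 48-hour single-concentration exposure. Example: -40 means 40% of the starting cells died.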 Values without a mark were called inactive. The source made the active and inactive calls. Rule for the calls: active = growth percent below 10; inactive = the rest.

Legend:
Assay in all cases: NCI-60 one-dose screen, 48 h (100 = growth as untreated, 0 = no growth, -100 = all killed)
Details in all cases: 10 µM unless noted
[1] = tested on: NCI-H23 lung
[2] = tested on: NCI-H226 lung
[3] = tested on: NCI-H322M lung
[4] = tested on: HOP-62 NSCLC
[5] = tested on: NCI-H460 lung
[6] = tested on: HOP-92 NSCLC
[7] = tested on: NCI-H522 lung
[8] = tested on: A549/ATCC NSCLC
[9] = tested on: 786-0 renal
[10] = tested on: COLO 205 colon
[11] = tested on: DU-145 prostate
[12] = tested on: K-562 leukemia
[13] = tested on: MALME-3M melanoma
[14] = tested on: MDA-MB-231 breast
[15] = tested on: RXF 393 renal
[16] = tested on: SF-268 CNS
[17] = tested on: SF-295 CNS
[18] = tested on: SF-539 CNS
[19] = tested on: UACC-257 melanoma
[20] = tested on: M14 melanoma

Compound | growth [1] [%] | growth [2] | growth [3] | growth [4] | growth [5] | growth [6] | growth [7] | growth [8] | growth [9] | growth [10] | growth [11] | growth [12] | growth [13] | growth [14] | growth [15] | growth [16] [%] | growth [17] | growth [18] | growth [19] | growth [20]
Nc1ncc(-c2ccc3ncnc(N4CCc5ccc(Cl)cc54)c3c2)cn1 | 12.4 | 0.981% (active) | -15.4% (active) | -11.9% (active) | 4.03% (active) | -34.5% (active) | -15.7% (active) | 0.08% (active) | -0.891% (active) | -25.8% (active) | 10% | 10.5% | -17.4% (active) | -3.01% (active) | -29.4% (active) | 11.2 | -7.57% (active) | -68.8% (active) | 8.1% (active) | 8.74% (active)
Cc1nc2ccccc2c(/C=C/c2ccc(Cl)cc2)c1C(=O)/C=C/c1ccccc1 | 22.2 | 40.2% | 41.2% | -36.7% (active) | -33% (active) | 41.4% | -13.3% (active) | 21.2% | 7.29% (active) | -5.72% (active) | 9.75% (active) | 6.19% (active) | -20.4% (active) | 9.11% (active) | -41.8% (active) | 51.3 | 10.7% | -48.8% (active) | -3.79% (active) | -0.144% (active)
O=c1c2cccc3c(N4CCOCC4)ccc(c32)c2nc3ccccc3n12 | 76.9 | 91% | 89.1% | 86.4% | 88.4% | 59.2% | 80.5% | 92.7% | 97.5% | 87.6% | 109% | 80% | 97.7% | 82% | 131% | 109 | 86.3% | 90.5% | 96.2% | 104%
CC1(C)CC(=O)C2=C(C1)OC(C(=O)c1ccccc1)C2c1cccc(Oc2ccccc2)c1 (stereo not given) | 48.5 | 53.3% | 75.1% | 66.7% | 51.4% | 13.4% | 38.2% | 29.9% | 53.1% | 38.3% | 68.1% | 31.7% | 59.5% | 50.4% | 42.8% | 44.6 | 32.6% | 63.9% | 45.5% | 36.8%
COc1ccccc1NC(=O)n1c(=O)cc(C)c2ccc(O)cc21 | 102 | 93.5% | 103% | 102% | 111% | 88.9% | 96.2% | 105% | 115% | 110% | 113% | 117% | 106% | 106% | 94.8% | 106 | 101% | 106% | 111% | 113%
[2H]C([2H])([2H])Oc1ccc(/C=C/C(=O)/C=C(/C=C/c2ccc(OC([2H])([2H])[2H])c(OC([2H])([2H])[2H])c2OC([2H])([2H])[2H])OB(F)F)c(OC([2H])([2H])[2H])c1OC([2H])([2H])[2H] | 59.5 | 88.5% | 97.7% | 85.7% | 91.7% | 74.1% | 45.9% | 84.2% | 70.9% | 43.6% | 68.8% | 29.3% | 57% | 75.1% | 83.8% | 88.8 | 97.2% | 77.7% | 53.5% | 61.2%
COc1nc2ccccc2cc1/C=C1/C=C(c2ccccc2)NC1=O | 56.3 | 55.4% | 81.3% | 39.2% | 15.7% | 32.5% | 38.5% | 41.7% | 29.5% | 29.3% | 55.8% | 13.1% | 38.3% | 46.1% | 46% | 48.8 | 28.5% | 19.6% | 60.7% | 24.6%
CN1CCN(Cc2ccc(NC(=O)c3cncc(C#Cc4cnc(N)c5ncccc45)c3)cc2Cl)CC1 | 57.3 | 56.5% | 116% | 89.8% | 3.07% (active) | 75.6% | 85.2% | 74.7% | -78.2% (active) | 70.3% | 77.1% | -28.9% (active) | 54.2% | 16.2% | 21.8% | 98.7 | 101% | 83.1% | 89.7% | 84.4%
